# Laboratory results from the supplement of paper PMC10849652.
# Targets with a hit are over-represented here; the source holds about 7,900 in all. About 0.6% of all pairs of compound and target were hits. A number with no mark means an inactive call.
# How the values were obtained:
# Assay in all cases: log2 fold change, soluble protein after heating vs DMSO (PISA); higher = thermal stabilisation; K562 cells, 10 uM, 30 min; active = over 0.2 and 3.5 SD of the protein, either way, in both replicates (recomputed)
# [1] = compound: CS(=O)(=O)c1ccc(-c2cnc(N)c(C(=O)Nc3ccccc3)n2)cc1
# In short: (§1)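 Values are thermal stability changes relative to control samples and are taken from duplicates. They are stated as log2 fold changes. Before quantification by TMTpro 16plex LC-MS/MS with equalised channel sums, K562 cells at 2×10^6 cells/mL were treated with 10 μM compound for 30 min, heated in aliquots for 3 min across 48°C-58°C, pooled, extracted in PBS with 0.5% NP-40 at 4°C, and centrifuged at 21,000xg for 90 min to give the soluble supernatant.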
# crizotinib = compound: C[C@@H](Oc1cc(-c2cnn(C3CCNCC3)c2)cnc1N)c1c(Cl)ccc(F)c1Cl [crizotinib]
# In short: as §1
# [2] = compound: C[C@@H]1COCCN1C2=NC(=NC(=C2)C3(CC3)S(=O)(=O)C)C4=C5C=CNC5=CC=C4
# In short: as §1
# [3] = compound: C[C@H](C1=CC=C(C=C1)C(=O)NC2=C3C=CNC3=NC=C2)N
# In short: as §1
# duvelisib = compound: C[C@H](Nc1ncnc2nc[nH]c12)c1cc2cccc(Cl)c2c(=O)n1-c1ccccc1 [duvelisib]
# In short: as §1
# gandotinib = compound: Cc1cc(Nc2cc(CN3CCOCC3)c3nc(C)c(Cc4ccc(Cl)cc4F)n3n2)n[nH]1 [gandotinib]
# In short: as §1
# tozasertib = compound: Cc1cc(Nc2cc(N3CCN(C)CC3)nc(Sc3ccc(NC(=O)C4CC4)cc3)n2)n[nH]1 [tozasertib]
# In short: as §1
# [4] = compound: Cc1cc(SCc2sc(-c3ccc(C(F)(F)F)cc3)nc2C)ccc1OCC(=O)O
# In short: as §1
# doramapimod = compound: Cc1ccc(-n2nc(C(C)(C)C)cc2NC(=O)Nc2ccc(OCCN3CCOCC3)c3ccccc23)cc1 [doramapimod]
# In short: as §1
# ispinesib = compound: Cc1ccc(C(=O)N(CCCN)[C@@H](c2nc3cc(Cl)ccc3c(=O)n2Cc2ccccc2)C(C)C)cc1 [ispinesib]
# In short: as §1
# bafetinib = compound: Cc1ccc(NC(=O)c2ccc(CN3CC[C@H](N(C)C)C3)c(C(F)(F)F)c2)cc1Nc1nccc(-c2cncnc2)n1 [bafetinib]
# In short: as §1
# [5] = compound: Cc1cccc(CC(=O)N2CCc3c2ccc(-c2cn(C)c4ncnc(N)c24)c3F)n1
# In short: as §1
# nilotinib = compound: Cc1cn(-c2cc(NC(=O)c3ccc(C)c(Nc4nccc(-c5cccnc5)n4)c3)cc(C(F)(F)F)c2)cn1 [nilotinib]
# In short: as §1
# [6] = compound: Cc1nc(Nc2n[nH]c3c2CN(C(=O)N[C@H](CN(C)C)c2ccccc2)C3(C)C)c2sccc2n1
# In short: as §1
# dasatinib = compound: Cc1nc(Nc2ncc(C(=O)Nc3c(C)cccc3Cl)s2)cc(N2CCN(CCO)CC2)n1 [dasatinib]
# In short: as §1
# [7] = compound: Cc1ncc(-c2ccnc(Nc3ccc(S(C)(=O)=O)cc3)n2)n1C(C)C
# In short: as §1
# [8] = compound: Cn1cc(-c2ccc3c(c2)CCN3C(=O)Cc2cccc(C(F)(F)F)c2)c2c(N)ncnc21
# In short: as §1
# [9] = compound: Cn1cc(-c2ccc3nnc(C(F)(F)c4ccc5ncccc5c4)n3n2)cn1
# In short: as §1
# mubritinib = compound: FC(F)(F)c1ccc(/C=C/c2nc(COc3ccc(CCCCn4ccnn4)cc3)co2)cc1 [mubritinib]
# In short: as §1
# tipifarnib = compound: Cn1cncc1[C@@](N)(c1ccc(Cl)cc1)c1ccc2c(c1)c(-c1cccc(Cl)c1)cc(=O)n2C [tipifarnib]
# In short: as §1
# Chain of UniProt Q9H444 (Q9H444 whole entry, looked up): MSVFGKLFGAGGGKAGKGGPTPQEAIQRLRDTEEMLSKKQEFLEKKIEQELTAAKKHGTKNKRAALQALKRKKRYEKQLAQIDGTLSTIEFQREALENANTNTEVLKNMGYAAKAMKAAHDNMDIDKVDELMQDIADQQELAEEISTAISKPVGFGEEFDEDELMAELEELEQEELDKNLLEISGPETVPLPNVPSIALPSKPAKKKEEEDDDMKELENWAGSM
# Chain of UniProt P41240 (P41240 whole entry, looked up): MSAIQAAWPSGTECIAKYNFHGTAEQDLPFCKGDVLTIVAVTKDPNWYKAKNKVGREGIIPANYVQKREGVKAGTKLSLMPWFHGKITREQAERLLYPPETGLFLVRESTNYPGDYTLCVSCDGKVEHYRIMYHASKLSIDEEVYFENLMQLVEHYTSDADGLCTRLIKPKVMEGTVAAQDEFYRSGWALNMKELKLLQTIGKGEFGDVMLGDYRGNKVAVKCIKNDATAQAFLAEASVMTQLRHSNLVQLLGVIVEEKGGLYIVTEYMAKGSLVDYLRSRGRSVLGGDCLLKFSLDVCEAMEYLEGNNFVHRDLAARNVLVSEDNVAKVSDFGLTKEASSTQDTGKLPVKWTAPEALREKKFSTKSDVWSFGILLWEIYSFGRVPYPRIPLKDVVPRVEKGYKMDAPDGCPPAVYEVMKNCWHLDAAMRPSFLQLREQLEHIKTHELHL
# Chain of UniProt P35790 (P35790 whole entry, looked up): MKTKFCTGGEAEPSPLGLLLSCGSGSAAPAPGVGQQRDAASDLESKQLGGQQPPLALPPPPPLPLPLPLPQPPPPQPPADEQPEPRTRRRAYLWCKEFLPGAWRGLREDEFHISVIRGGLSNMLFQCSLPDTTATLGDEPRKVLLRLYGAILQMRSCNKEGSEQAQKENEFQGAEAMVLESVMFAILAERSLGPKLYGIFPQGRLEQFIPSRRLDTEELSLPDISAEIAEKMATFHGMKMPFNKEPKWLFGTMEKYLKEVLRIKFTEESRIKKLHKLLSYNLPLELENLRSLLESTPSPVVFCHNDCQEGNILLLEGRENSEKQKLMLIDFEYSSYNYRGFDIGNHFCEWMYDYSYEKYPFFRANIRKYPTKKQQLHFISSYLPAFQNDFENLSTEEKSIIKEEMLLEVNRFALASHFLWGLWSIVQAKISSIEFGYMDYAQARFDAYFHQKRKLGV
# Chain of UniProt Q96GQ5 (Q96GQ5 whole entry, looked up): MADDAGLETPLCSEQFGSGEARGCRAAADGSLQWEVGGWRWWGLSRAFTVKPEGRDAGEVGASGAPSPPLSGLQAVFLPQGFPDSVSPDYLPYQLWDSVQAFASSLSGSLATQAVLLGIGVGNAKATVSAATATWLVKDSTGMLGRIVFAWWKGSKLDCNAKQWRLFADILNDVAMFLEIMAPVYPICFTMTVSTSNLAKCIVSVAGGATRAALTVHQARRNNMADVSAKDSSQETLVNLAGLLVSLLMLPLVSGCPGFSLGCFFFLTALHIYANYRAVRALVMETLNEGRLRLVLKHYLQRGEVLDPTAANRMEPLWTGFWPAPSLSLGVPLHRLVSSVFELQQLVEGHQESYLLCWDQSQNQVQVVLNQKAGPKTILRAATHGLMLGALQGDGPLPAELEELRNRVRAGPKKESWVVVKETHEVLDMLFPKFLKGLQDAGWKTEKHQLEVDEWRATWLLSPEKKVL
# Chain of UniProt O75976 (O75976 whole entry, looked up): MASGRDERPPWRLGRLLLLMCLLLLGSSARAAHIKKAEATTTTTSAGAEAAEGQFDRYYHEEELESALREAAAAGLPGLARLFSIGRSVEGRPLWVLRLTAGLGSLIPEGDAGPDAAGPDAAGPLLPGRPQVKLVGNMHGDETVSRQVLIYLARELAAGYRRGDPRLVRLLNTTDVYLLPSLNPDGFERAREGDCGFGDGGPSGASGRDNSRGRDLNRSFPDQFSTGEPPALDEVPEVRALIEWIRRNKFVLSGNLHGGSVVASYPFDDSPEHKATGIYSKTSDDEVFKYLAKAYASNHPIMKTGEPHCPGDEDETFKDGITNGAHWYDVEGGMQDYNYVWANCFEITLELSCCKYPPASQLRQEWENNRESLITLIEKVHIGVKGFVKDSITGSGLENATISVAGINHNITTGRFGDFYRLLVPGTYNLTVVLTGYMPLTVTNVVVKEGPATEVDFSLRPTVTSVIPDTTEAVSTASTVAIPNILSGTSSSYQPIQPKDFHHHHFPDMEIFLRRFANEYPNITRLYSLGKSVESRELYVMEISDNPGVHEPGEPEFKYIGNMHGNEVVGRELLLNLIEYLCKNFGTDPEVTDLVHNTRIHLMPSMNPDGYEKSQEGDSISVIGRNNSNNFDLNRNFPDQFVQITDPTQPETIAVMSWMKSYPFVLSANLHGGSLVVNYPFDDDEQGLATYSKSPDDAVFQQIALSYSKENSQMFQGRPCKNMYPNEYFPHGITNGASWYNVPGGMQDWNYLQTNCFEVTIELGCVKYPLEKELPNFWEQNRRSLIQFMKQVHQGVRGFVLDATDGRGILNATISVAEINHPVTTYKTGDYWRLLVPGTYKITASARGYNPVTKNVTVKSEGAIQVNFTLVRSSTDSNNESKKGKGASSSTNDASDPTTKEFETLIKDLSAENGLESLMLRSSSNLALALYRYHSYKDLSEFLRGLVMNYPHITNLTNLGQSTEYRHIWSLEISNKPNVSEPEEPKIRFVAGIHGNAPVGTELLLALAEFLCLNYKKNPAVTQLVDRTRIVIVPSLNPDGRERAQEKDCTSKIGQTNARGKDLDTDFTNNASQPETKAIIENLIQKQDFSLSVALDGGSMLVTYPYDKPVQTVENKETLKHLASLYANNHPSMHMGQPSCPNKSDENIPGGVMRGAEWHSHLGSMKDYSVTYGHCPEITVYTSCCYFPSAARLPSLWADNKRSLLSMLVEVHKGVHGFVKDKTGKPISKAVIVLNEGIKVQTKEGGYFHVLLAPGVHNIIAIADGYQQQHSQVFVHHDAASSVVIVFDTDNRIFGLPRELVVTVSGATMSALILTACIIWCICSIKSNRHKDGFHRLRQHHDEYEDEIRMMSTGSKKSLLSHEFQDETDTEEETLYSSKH
# Chain of UniProt Q8N684 (Q8N684 whole entry, looked up): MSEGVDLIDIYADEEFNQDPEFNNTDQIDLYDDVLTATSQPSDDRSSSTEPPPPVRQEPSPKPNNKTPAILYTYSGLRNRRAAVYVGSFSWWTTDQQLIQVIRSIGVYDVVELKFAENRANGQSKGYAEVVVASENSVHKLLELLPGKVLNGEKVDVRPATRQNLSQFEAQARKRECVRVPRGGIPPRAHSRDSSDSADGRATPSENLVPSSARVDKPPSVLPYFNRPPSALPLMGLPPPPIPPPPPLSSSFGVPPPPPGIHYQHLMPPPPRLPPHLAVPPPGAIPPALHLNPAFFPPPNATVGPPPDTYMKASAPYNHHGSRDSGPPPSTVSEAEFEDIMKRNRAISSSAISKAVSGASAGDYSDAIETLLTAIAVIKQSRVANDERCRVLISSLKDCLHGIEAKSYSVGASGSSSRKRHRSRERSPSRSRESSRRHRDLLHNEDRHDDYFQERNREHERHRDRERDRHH
# Chain of UniProt Q7KZN9 (Q7KZN9 whole entry, looked up): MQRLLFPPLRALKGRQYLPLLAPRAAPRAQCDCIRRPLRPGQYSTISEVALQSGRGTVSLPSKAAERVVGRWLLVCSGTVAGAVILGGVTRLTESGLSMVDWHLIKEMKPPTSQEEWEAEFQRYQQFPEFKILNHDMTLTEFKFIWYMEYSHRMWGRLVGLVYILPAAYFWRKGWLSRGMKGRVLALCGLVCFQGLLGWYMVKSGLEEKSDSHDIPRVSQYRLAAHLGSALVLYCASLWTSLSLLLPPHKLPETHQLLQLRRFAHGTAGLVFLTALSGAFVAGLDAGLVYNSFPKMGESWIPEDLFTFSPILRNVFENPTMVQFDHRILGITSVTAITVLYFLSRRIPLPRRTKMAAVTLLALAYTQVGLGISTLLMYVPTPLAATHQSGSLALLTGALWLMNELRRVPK
Target,log2 fold change [1],log2 fold change (crizotinib),log2 fold change [2],log2 fold change [3],log2 fold change (duvelisib),log2 fold change (gandotinib),log2 fold change (tozasertib),log2 fold change [4],log2 fold change (doramapimod),log2 fold change (ispinesib),log2 fold change (bafetinib),log2 fold change [5],log2 fold change (nilotinib),log2 fold change [6],log2 fold change (dasatinib),log2 fold change [7],log2 fold change [8],log2 fold change [9],log2 fold change (mubritinib),log2 fold change (tipifarnib)
CRYM-AS1 (UniProt A6NIL9),0.2,-0.077,-0.132,-0.08,-0.035,-0.299,-0.079,-0.024,-0.144,0.022,0.063,0.048,-0.023,-0.426,-0.108,-0.28,-0.015,-0.189,0.114,–
CSK (UniProt P41240),0.082,-0.033,0.112,-0.004,-0.018,-0.018,0.026,0.046,0.003,-0.028,0.088,0.019,0.126,-0.001,0.137,0.017,0.019,-0.031,0.107,-0.129
CPD (UniProt O75976),0,-0.294 (active),0.002,0.019,0.036,0.033,-0.036,-0.01,0.028,-0.174,-0.07,0.01,-0.007,-0.033,0.026,-0.029,-0.029,0.026,-0.009,0.055
CHKA (UniProt P35790),-0.022,0.075,-0.034,0.046,-0.002,0.009,-0.013,-0.012,-0.011,0.048,0.123,-0.023,0.178,0.149,0.07,0.088,-0.02,-0.081,-0.024,-0.026
C16orf58 (UniProt Q96GQ5),0.011,-0.057,0.126,0,0.044,-0.08,-0.028,-0.035,0.006,-0.309 (active),-0.112,0.052,-0.036,0.029,-0.046,-0.01,0.084,0.012,0.021,0.003
CPSF7 isoform 3 (UniProt Q8N684),-0.016,0.013,0.026,-0.05,0.017,-0.004,-0.012,0.018,-0.014,0.09,0.07,-0.107,0.028,-0.552 (active),0.012,0.044,0.003,-0.027,-0.048,-0.048
CHMP4B (UniProt Q9H444),-0.067,-0.036,-0.011,-0.022,-0.004,-0.075,-0.037,-0.014,0.005,-0.008,-0.078,0.061,-0.027,0.007,0.017,-0.023,0.012,-0.013,0.051,0.053
COX15 (UniProt Q7KZN9),-0.008,-0.015,0.041,0.006,0.035,-0.07,-0.029,-0.033,-0.023,-0.016,0.09,-0.02,-0.013,0.02,0.078,-0.034,0.008,-0.023,0.038,0.046
